Assay results as given in PubChem BioAssay (NCATS).
Inconclusive results are not listed. The source made the active and inactive calls. Unless noted, the call rests on the fitted dose curve; in most records, active means well fitted curve in the direction sought with a large enough effect; inconclusive means small, poorly fitted or top-dose-only effect, or another doubt; inactive means no such curve, though single readings can be large; an effect the other way counts as inactive or inconclusive.

What was measured:
[1] = qHTS for differential inhibitors of proliferation of Plasmodium falciparum line W2 (AID 1883); conditions: Potency: Plasmodium falciparum W2 proliferation inhibition;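 further: potency means the concentration at half of the fitted maximal effect; parasites grown with compound for 72 h before lysis and staining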
[2] = qHTS for differential inhibitors of proliferation of Plasmodium falciparum line HB3 (AID 1886); conditions: Potency: Plasmodium falciparum HB3 proliferation inhibition;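 further: parasites grown with compound for 72 h before SYBR Green readout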
[3] = qHTS Assay for Modulators of Human Peripheral Myelin Protein 22 (PMP22) Expression/Activity (AID 1967; active means well fitted curve in the direction sought with a large enough effect in the signal ratio; the % refers to the signal ratio)
How it was run: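 Quantitative HTS in a mouse Schwann cell line expressing dual click beetle luciferases: Pmp22 promoter (green) and control EF-alpha promoter (red). After 24h treatment, corrected green/red signal ratio gave %Activity relative to untreated cells.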

[4] = target: Ferritin light chain (Equus caballus) (UniProt P02791); test: qHTS Validation Assay for Identification of Novel General Anesthetics (AID 2323); further: series mostly up to about 77 µM
How it was run: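 Apoferritin from horse spleen (10 uM) was mixed with 1-aminoanthracene at 50% saturation in PBS, then compounds were added. After 10 min at room temperature, fluorescence was read (ex 380 nm, em 535 nm) and normalized to free-probe and complex controls.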

[5] = target: ATP-dependent DNA helicase Q1 (Homo sapiens) (UniProt P46063); test: qHTS Validation Assay for Inhibitors of RecQ-Like Dna Helicase 1 (RECQ1) (AID 2353)
How it was run: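 RECQ1T1 50 nM; forked duplex (20 bp + 30-nt ss tails) 200 nM, ATP 2 mM final; pH 8.0, 2 mM MgCl2, 2.5 ug/ml poly(dI-dC); 15 min compound preincubation; discontinuous kinetic read over 2 h at RT.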

[6] = target: RecQ-like DNA helicase BLM (Homo sapiens) (UniProt P54132); test: qHTS Validation Assay for Inhibitors of Bloom's syndrome helicase (BLM) (AID 2364)
How it was run: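 Forked 20-bp duplex substrate (200 nM, TAMRA/BHQ-2) plus 2 mM ATP added after 15 min compound preincubation with 50 nM enzyme, pH 8.0, poly(dI-dC) 2.5 ug/ml. Strand separation followed by fluorescence (525/598 nm) over 2 h, normalized to enzyme-free and DMSO controls.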

[7] = Cytometric Cell-Based qHTS for Inhibitors of the mTORC1 Signaling Pathway in MEF (Tsc2-/-, p53-/-) Cells (AID 2660); further: potency means the concentration at half of the fitted maximal effect
How it was run: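 Percent of cells positive for normalized phospho-S6 staining is reported, with the cutoff set from rapamycin (7.5 nM) versus DMSO wells. Tsc2-/-, p53-/- MEFs received compound for 24 hrs.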

[8] = High Content Imaging Cell-Based qHTS for Inhibitors of the mTORC1 Signaling Pathway in MEF (Tsc2-/-, p53-/-) Cells (AID 2666);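 further: percent of cells scored positive for phospho-rpS6 Ser235/236 immunostaining by imaging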; further: potency means the concentration at half of the fitted maximal effect
How it was run: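 Tsc2-/-, p53-/- MEFs (empty-vector stable) grown in DMEM + 10% FBS were exposed to compounds for 24 hrs at 37 degree Celsius, fixed, and stained with Alexa-488 anti-phospho-rpS6 Ser235/236 plus Hoechst. Imaging gave the percentage of positive cells per well.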

[9] = High Content Imaging Cell-Based qHTS for Inhibitors of the mTORC1 Signaling Pathway in MEF Cells (AID 2667); further: potency means the concentration at half of the fitted maximal effect
How it was run: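 Tsc2-/-, p53-/- MEFs stably re-expressing WT Tsc2, grown in DMEM + 10% FBS, were treated with compounds for 24 hrs at 37 degree Celsius, fixed, and stained with Alexa-488 phospho-rpS6 Ser235/236 antibody plus Hoechst; results given as % positive cells.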

[10] = Cytometry Cell-Based qHTS for Inhibitors of the mTORC1 Signaling Pathway in MEF cells (AID 2668); further: potency means the concentration at half of the fitted maximal effect
How it was run: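 Pathway inhibition in WT Tsc2-rescued Tsc2-/-, p53-/- MEFs is measured as the Alexa-488 phospho-rpS6 to propidium iodide intensity ratio after 24 hrs of compound at 37 degree Celsius. PI-stained cell number gives viability.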

[11] = Validation screen for inhibitors of Lassa infection (AID 463096; calls by dose curve; further: potency means the concentration at half of the fitted maximal effect)
[12] = Validation screen for small molecules that induce DNA re-replication in MCF 10A normal breast cells (AID 463097); further: nearly all actives have a fitted effect of over 60% in size
How it was run: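 DNA re-replication was detected as a rise in nuclei with elevated Hoechst fluorescence after a 48 hr compound exposure of MCF 10A cells at 37 C.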

[13] = target: Ubiquitin carboxyl-terminal hydrolase 2 (Homo sapiens) (UniProt O75604); test: qHTS Validation Assay for Inhibitors of Ubiquitin-specific Protease USP2a Using CHOP2 as the Reporter (AID 463106)
How it was run: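 Readout was coupled fluorescence (Ex 485/Em 531 nm), read 60 min after adding 25 nM final Ub-CHOP2 and 25 nM reporter substrate. Beforehand, 10 nM final USP2 core had 30 min at RT with compound in pH 8.0 buffer. Curves were fitted after normalization to NEM and flagged for artifacts using time-zero reads.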

[14] = target: DNA polymerase III PolC-type (Bacillus subtilis (strain 168)) (UniProt P13267); test: qHTS Validation Assay for the Inhibitors of DNA Replication in Gram-Positive Bacteria (AID 485295);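 further: reconstituted holoenzyme with PolC plus beta clamp SSB and primase; PicoGreen fluorescence of double-stranded DNA made on primed circular M13 template; series mostly up to about 57 µM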
How it was run: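 Primed replication of single-stranded M13Gori by a four-protein B. subtilis holoenzyme is measured at room temperature. Double-stranded product is quantified by PicoGreen fluorescence after an EDTA stop; inhibition is scaled between DMSO and EDTA controls.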

[15] = target: Tumor susceptibility gene 101 protein (Homo sapiens) (UniProt Q99816); test: qHTS Validation Assay for Iinhibitors of HIV-1 Budding by Blocking the Interaction of PTAP/TSG101 (AID 485342; calls by dose curve)
How it was run: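 Fluorescence anisotropy measured PTAP-Tsg101 interaction. Final concentrations were 10 uM protein domain and 50 nM labeled peptide, equilibrated 20 min at room temperature.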

[16] = qHTS Validation Assay to Find Inhibitors of Chronic Active B-Cell Receptor Signaling (AID 485345; active means well fitted curve in the direction sought with a large enough effect in the main read-out, with a control signal flat, not every such curve was filed as active)
How it was run: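 Read-out: ratio of filter-corrected green (IkappaBalpha fusion) to red (native) luciferase signal in doxycycline-induced TMD8 cells after 4 h at 37C. Titration spanned 46 uM–3 nM; Data were normalised to basal cells and 10 uM MG-132 wells.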

[17] = target: Beta-2 adrenergic receptor (Homo sapiens) (UniProt P07550); test: qHTS validation assay of beta-arrestin-biased ligands of beta2-adrenergic receptor (AID 485366)
How it was run: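 Screening used a titration range of up to 46 microM in a beta-arrestin recruitment Tango luciferase assay. Cells in 1% FBS medium were treated 18 hr at 37 degrees C, and luminescence was normalized to %Activity.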

[18] = Quantitative high throughput screen for delayed death inhibitors of the malarial parasite plastid, 96 hour incubation (AID 488745);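 further: luciferase-expressing P. falciparum in erythrocytes at 2% hematocrit and 0.1% parasitemia; series mostly up to about 29 µM; nearly all actives have a fitted effect of over 70% in size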
How it was run: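 Luciferase-expressing P. falciparum, infected RBCs 2% Hct/0.1% parasitemia (final); 96 h cpd exposure, 37 C, 5% CO2; RPMI 1640 + 0.5% Albumax, bicarbonate, gentamycin. Readout: luminescence loss = growth inhibition.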

[19] = qHTS for differential inhibitors of proliferation of Plasmodium falciparum line Dd2 (AID 1882); conditions: Potency: Plasmodium falciparum Dd2 proliferation inhibition; further: nearly all actives have a fitted effect of over 65% in size; further: potency means the concentration at half of the fitted maximal effect
How it was run: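 RBC culture, 0.3% parasitemia / 2.5% Hct final; cpd added by pin tool in DMSO; 72 h, 37 C, 5% CO2; lysis buffer + SYBR Green I, o/n RT dark; FI 485/535; norm. to artemisinin 0.29 uM and DMSO.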

[20] = qHTS Assay for Identification of Small Molecule Inducers of Hypoxia Response (AID 2120; active means well fitted curve in the direction sought with a large enough effect in the signal ratio, with a control signal flat, not every such curve was filed as active; the % refers to the signal ratio)
How it was run: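 Read-out: CCF4 FRET emission ratio 460nm/530nm (excitation 405nm), converted to %Activity, with AC50 fitted across a compound titration. ME-180 cells carried an HRE-driven beta-lactamase reporter; compound exposure 17 h, 37 degrees C.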

Measured: Potency

Sequence of DNA polymerase III PolC-type (Bacillus subtilis (strain 168)) (P13267 whole entry, looked up): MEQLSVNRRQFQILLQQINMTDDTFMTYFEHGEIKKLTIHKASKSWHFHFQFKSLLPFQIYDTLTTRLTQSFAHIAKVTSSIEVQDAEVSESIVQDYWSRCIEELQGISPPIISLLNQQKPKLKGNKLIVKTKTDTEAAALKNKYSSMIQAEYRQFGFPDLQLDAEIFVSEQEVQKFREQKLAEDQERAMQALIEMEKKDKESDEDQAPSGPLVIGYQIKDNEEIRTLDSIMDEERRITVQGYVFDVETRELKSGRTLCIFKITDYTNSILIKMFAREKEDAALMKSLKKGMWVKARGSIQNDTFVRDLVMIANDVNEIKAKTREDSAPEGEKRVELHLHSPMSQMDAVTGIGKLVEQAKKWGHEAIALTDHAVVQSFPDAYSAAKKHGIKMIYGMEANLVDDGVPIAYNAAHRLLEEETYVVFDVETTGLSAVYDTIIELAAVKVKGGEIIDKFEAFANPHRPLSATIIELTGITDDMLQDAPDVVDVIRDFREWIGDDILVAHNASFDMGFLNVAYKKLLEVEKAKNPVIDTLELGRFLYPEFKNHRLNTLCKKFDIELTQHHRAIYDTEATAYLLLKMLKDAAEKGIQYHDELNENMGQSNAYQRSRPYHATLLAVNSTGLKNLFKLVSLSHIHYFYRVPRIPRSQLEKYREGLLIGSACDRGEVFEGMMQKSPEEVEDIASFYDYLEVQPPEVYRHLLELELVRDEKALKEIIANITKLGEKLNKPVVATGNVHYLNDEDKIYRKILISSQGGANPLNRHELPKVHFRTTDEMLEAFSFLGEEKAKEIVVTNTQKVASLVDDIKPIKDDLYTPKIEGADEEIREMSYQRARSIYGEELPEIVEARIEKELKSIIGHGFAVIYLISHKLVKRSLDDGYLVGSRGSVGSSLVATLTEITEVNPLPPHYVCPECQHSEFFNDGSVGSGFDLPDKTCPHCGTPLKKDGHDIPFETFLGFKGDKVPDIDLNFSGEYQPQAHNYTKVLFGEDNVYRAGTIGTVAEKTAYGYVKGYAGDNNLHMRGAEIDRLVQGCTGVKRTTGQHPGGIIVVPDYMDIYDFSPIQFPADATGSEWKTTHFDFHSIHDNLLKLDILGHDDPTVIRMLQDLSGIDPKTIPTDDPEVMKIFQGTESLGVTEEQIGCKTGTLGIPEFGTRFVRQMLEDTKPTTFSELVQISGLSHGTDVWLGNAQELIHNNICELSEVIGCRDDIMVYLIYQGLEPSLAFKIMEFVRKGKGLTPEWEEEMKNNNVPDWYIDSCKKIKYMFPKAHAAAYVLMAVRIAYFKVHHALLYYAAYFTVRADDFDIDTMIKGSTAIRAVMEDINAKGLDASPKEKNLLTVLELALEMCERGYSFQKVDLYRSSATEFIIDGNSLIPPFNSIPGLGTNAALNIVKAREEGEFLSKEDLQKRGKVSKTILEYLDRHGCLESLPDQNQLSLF
Sequence of ATP-dependent DNA helicase Q1 (Homo sapiens) (P46063 whole entry, looked up): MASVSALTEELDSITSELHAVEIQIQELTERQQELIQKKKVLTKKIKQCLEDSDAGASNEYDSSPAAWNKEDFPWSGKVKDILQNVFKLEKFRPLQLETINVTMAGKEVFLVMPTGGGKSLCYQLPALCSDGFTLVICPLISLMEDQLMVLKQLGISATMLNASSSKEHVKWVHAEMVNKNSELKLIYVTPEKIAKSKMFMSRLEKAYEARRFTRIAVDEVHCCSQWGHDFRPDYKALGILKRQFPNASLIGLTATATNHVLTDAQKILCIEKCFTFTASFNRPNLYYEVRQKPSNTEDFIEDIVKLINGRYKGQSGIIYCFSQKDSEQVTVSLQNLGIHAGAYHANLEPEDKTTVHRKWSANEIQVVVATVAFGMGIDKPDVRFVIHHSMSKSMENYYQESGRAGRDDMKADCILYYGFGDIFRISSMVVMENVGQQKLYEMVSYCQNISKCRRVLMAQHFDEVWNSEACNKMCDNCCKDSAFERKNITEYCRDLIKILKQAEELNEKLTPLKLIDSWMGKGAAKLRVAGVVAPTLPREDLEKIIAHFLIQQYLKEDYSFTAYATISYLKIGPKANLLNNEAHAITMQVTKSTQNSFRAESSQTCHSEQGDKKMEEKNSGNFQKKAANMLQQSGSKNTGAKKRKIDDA
Sequence of Beta-2 adrenergic receptor (Homo sapiens) (P07550 whole entry, looked up): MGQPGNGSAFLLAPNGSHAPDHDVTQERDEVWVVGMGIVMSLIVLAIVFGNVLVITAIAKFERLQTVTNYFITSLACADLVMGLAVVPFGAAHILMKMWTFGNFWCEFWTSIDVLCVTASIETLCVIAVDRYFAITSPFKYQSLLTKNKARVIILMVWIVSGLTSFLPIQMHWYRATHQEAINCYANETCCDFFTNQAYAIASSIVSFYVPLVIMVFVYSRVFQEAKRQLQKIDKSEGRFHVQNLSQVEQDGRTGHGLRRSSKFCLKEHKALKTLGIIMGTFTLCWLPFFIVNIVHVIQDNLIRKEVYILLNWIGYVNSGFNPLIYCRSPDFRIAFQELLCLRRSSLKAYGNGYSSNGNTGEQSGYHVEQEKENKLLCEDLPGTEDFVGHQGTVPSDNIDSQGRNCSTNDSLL
Sequence of RecQ-like DNA helicase BLM (Homo sapiens) (P54132 whole entry, looked up): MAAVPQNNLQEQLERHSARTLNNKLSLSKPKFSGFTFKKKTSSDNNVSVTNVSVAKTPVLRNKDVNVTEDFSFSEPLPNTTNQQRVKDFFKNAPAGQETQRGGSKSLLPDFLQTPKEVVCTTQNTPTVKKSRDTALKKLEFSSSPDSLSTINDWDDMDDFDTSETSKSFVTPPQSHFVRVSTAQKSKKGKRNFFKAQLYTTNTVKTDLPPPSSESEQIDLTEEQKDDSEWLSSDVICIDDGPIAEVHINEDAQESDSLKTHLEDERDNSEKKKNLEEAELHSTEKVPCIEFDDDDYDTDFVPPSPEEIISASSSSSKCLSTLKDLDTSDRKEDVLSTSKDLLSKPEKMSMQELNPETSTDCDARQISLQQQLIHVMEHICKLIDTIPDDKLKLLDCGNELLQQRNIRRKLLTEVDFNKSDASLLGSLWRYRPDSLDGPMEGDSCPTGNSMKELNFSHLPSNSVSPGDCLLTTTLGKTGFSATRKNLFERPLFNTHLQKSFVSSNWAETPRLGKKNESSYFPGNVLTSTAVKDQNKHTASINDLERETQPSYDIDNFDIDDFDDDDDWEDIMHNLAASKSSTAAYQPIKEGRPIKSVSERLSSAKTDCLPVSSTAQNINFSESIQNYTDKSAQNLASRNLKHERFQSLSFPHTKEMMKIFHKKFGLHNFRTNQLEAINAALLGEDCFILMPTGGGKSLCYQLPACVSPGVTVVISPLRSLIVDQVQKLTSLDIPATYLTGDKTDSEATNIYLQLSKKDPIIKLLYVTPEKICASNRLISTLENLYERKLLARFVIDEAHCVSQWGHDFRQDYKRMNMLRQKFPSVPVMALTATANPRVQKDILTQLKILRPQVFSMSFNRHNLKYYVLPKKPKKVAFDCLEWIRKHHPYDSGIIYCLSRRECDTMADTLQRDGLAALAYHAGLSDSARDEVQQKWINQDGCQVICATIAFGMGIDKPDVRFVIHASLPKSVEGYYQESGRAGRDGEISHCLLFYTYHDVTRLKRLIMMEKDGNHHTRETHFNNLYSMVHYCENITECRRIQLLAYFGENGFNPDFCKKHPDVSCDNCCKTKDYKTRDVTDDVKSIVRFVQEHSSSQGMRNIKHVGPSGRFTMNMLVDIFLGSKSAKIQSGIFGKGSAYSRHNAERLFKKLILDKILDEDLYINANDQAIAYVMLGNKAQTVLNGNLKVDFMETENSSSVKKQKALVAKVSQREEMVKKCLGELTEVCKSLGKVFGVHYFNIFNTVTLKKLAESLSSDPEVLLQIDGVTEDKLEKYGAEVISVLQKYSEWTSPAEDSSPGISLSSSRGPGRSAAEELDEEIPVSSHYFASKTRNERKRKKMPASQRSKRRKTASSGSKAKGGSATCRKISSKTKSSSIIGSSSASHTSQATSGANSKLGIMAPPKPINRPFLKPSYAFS
Sequence of Ubiquitin carboxyl-terminal hydrolase 2 (Homo sapiens) (O75604 whole entry, looked up): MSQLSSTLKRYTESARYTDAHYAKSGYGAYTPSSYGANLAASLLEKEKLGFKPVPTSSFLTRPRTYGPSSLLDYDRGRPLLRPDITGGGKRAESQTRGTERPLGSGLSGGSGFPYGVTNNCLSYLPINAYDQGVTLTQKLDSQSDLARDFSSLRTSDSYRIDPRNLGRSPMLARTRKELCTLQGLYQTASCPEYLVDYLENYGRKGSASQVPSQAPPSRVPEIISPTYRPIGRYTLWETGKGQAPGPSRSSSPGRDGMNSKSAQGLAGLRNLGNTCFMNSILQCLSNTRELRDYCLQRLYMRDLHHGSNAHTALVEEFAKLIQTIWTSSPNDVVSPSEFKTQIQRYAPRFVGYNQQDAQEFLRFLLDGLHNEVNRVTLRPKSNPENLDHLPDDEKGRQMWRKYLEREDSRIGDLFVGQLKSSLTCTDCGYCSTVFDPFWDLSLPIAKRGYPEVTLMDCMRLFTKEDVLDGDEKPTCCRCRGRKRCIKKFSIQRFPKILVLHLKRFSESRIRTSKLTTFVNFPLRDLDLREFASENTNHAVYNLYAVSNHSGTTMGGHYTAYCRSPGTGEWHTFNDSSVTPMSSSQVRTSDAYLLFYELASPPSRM
Sequence of Tumor susceptibility gene 101 protein (Homo sapiens) (Q99816 whole entry, looked up, the tested form may be a part): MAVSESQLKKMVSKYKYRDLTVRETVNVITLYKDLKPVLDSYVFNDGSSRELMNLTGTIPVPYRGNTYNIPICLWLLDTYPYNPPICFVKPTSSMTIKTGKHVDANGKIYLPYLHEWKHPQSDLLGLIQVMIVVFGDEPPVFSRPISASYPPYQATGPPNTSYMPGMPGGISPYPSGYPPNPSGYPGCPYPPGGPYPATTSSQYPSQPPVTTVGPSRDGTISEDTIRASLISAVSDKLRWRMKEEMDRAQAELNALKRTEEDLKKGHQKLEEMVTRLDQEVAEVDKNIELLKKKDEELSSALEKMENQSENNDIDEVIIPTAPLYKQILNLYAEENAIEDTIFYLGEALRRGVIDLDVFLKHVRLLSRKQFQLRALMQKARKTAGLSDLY

C=CCN1CC[C@]23CCCCC2[C@H]1Cc1ccc(O)cc13 (stereo partly drawn)
active: [1] 7.08 µM
not listed: [19] | [20]
inactive: all other assays above

CCCN1CCC[C@H](c2cccc(O)c2)C1
active: [1] 11.2 µM
not listed: [6] | [19] | [20]
inactive: all other assays above

CC[C@@H]1C(=O)OC[C@@H]1Cc1cncn1C
inactive: [19] | [2] | [3] | [4] | [5] | [6] | [11] | [12] | [18]

CCCCOC(=O)c1ccccc1C(=O)OCc1ccccc1
inactive: [20]

O=[N+]([O-])c1c(Cl)c(Cl)cc(Cl)c1Cl
inactive: [20]

CCCN(CCC)[C@@H]1CCc2ccc(O)cc2C1
active: [1] 11.2 µM
not listed: [6] | [19] | [20]
inactive: all other assays above

CCCCCCCCc1ccc(O)cc1
inactive: [20]

Nc1ccc([N+](=O)[O-])cc1
inactive: [20]

CC(C)Oc1cccnc1N(C)C1CCN(Cc2ccccc2)CC1
active: [1] 4.47 µM
not listed: [2] | [3] | [12] | [19] | [20]
inactive: all other assays above

C1CCC(NC2CCCCC2)CC1
inactive: [20]

OCCCBr
inactive: [20]

CC(=O)NCCc1c[nH]c2ccccc12
not listed: [1] | [6] | [20]
inactive: all other assays above

COC(C)(C)CCCC(C)C/C=C/C(C)=C/C(=O)OC(C)C (stereo not drawn)
inactive: [20]

CN[C@@H]1C[C@@H](c2ccc(Cl)c(Cl)c2)c2ccccc21
active: [19] 12.6 µM | [7] 18.5 µM
inactive: [5] | [6] | [13] | [14] | [15] | [17]

NCCc1c[nH]c2ccccc12
not listed: [1] | [2] | [3] | [20]
inactive: all other assays above

Cc1c(C(=O)c2cccc3ccccc23)c2cccc3c2n1[C@H](CN1CCOCC1)CO3
active: [1] 4.47 µM | [9] 18.5 µM
inactive: [4] | [5] | [8] | [11] | [13] | [14] | [15] | [17]

C[C@]12CCC3C(CC[C@H]4C[C@H](O)CC[C@]34C)C1CC[C@@H]2C(=O)CO (stereo partly drawn)
active: [1] 10 µM
not listed: [2] | [3] | [16] | [18] | [19] | [20]
inactive: all other assays above

CC(C)NC(C)Cc1ccc(I)cc1 (stereo not drawn)
active: [1] 7.08 µM
not listed: [2] | [3] | [18] | [19] | [20]
inactive: all other assays above

Nc1ccc(Sc2ccc(N)cc2)cc1
inactive: [20]

O=C(O)COc1ccccc1
inactive: [20]

NCCS
inactive: [11]

CN(C)NC(=O)CCC(=O)O
inactive: [20]

CCOP(=O)(NC(C)C)Oc1ccc(SC)c(C)c1 (stereo not drawn)
inactive: [20]

Nc1ccc(Cl)cc1N
inactive: [20]

COC(=O)[C@@H](N)CCCN=C(N)N[N+](=O)[O-]
inactive: [7] | [8] | [9] | [10] | [13] | [14] | [15] | [16] | [17]

NCCCC(N)(C(=O)O)C(F)F (stereo not drawn)
inactive: [11]

CC1=C(/C=C/C(C)=C/C=C/C(C)=C/C(=O)O)C(C)(C)CCC1
inactive: [11]

CCCCC(CC)COC(=O)c1ccccc1C(=O)OCC(CC)CCCC (stereo not drawn)
inactive: [20]

CC(C)(C)NCC(O)c1ccc(O)c(CO)c1 (stereo not drawn)
inactive: [11]

CCc1c(C)[nH]c2c1C(=O)C(CN1CCOCC1)CC2 (stereo not drawn)
inactive: [11]

CC[C@@H](C(N)=O)N1CCCC1=O
inactive: [7] | [8] | [9] | [10] | [13] | [14] | [15] | [16] | [17]

O=[N+]([O-])c1cc([N+](=O)[O-])c2ccccc2c1
inactive: [20]

CCN1CCc2nc(N)oc2CC1
inactive: [11]

CC(C)c1ccc2c(c1)c(SC(C)(C)C)c(CC(C)(C)C(=O)O)n2Cc1ccc(Cl)cc1
inactive: [11]

CC(C)C[C@H](NC(=O)[C@@H](O)[C@H](N)Cc1ccccc1)C(=O)O
inactive: [11]

C[C@@H](N)C1CCC(C(=O)Nc2ccncc2)CC1 (stereo partly drawn)
inactive: [11]

O=C(N[C@H]1CN2CCC1CC2)c1ccc(Cl)cc1
inactive: [7] | [8] | [9] | [10] | [13] | [14] | [15] | [16] | [17]

CC(C[N+](C)(C)C)OC(N)=O (stereo not drawn)
inactive: [11]

CCOCCOC(C)=O
inactive: [20]

c1cc2ccc3cccc4ccc(c1)c2c34
inactive: [20]

C=CC(=O)NCNC(=O)C=C
inactive: [20]

c1ccc(C2(c3ccccc3)CC2C2=NCCN2)cc1 (stereo not drawn)
inactive: [7] | [8] | [9] | [10] | [13] | [14] | [15] | [16] | [17]

CCn1cc(C(=O)O)c(=O)c2cc3c(cc21)OCO3
inactive: [4] | [11]

CC(=O)Oc1ccccc1C(=O)O
inactive: [11]

COc1ccc(C(c2ccc(OC)cc2)C(Cl)(Cl)Cl)cc1
inactive: [20]

CC(C)(Sc1ccc(CCN(CCCCC2CCCCC2)C(=O)NC2CCCCC2)cc1)C(=O)O
inactive: [11]

O=S(=O)(c1ccc(Cl)cc1)c1ccc(Cl)cc1
inactive: [20]

CS(=O)(=O)Nc1ccc([N+](=O)[O-])cc1Oc1ccccc1
inactive: [11]

C/C=C(/C)C(=O)O[C@H]1C(C)=C2[C@H]([C@@H]1OC(=O)CCCCCCC)[C@@](C)(OC(C)=O)C[C@H](OC(=O)CCC)[C@@]1(O)[C@H]2OC(=O)[C@@]1(C)O
inactive: [13] | [15] | [17]
active: [8] 0.0261 µM | [9] 0.0037 µM | [10] 0.0083 µM

O=C(O)C(Cl)Cl
inactive: [20]

CN[C@@H](C)[C@H](O)c1ccccc1
active: [11] 10 µM
inactive: [4] | [5]

CCN(CC)CCNC(=O)c1ccc(NC(C)=O)cc1
inactive: [11]

O=[N+]([O-])c1c2ccccc2cc2ccccc12
inactive: [20]
